Source: the supplement of paper PMC6555819

Test system: LXRb:RXRa (NR concentration 270 nM, RXRa partner concentration 90 nM)
Assay: PBM binding z-score (relative to random genomic background probes); higher = stronger binding; sequences stand for … in GC…GCGATTGACAGCGTAGAATGAAGG
Outline: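 Binding z-scores were set against random background probes. The data came from custom Agilent 4×180K protein-binding microarrays carrying double-stranded probes with 34-nt variable regions, incubated 1 h with ligand-free nuclear receptor dimers. Partner-specific antibodies detected binding, and scanned fluorescence was regression-normalized.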

| Sequence | PBM binding z-score |
| --- | --- |
| ATCGAAAGGTCGACGAGGTGAATATACACCGTTT | 3.31 |
| CGTCCTAGGTCAAGGTCAGTGAAAGAGACTCGAA | 3.5 |
| CTCGAAAGGTCGTGCTCAGGTGAGCATACCAAAC | 3.23 |
| ATCGAAAGGTCGAAGGTGAGTATACCCACCCGAA | 2.86 |
| CCGGCTGGGGCAGAAAGGTTACCATACCATCCGG | 0.64 |
| AGAATGAGGTTATTAAGACCAGGGAATTGCGGTC | 1.09 |
| ATCGAACGGTCGAAGGTGAGTATACCCACCCGAA | -0.384 |
| CATACAGGGTCAGCTAGGCAAGAGTAGGGACGGC | 1.96 |
| AGAATGAGGTTAAGATCAGGGAAACAGAATACAT | 1.9 |
| ACAGACAGGTGAGGGAAGGTAACTCAGCTGGACG | -0.181 |
| GCTAGTTGGTCAGTAGAAGGTCACACACCGGTCG | 2.24 |
| CCAGACAGGTGAGAAGGCAACTCAGCCTCGATTA | -0.403 |
| ATCTCTAGGTAAAGTTCCGTGAAAGATCGATAGA | 0.245 |
| TCTAGTTGGTCACGGAGGTCACGCACGACGGGTA | 3.75 |
| TTACCATGGTGAAAGGTCGTTGATGCACGCCTTG | 2.22 |
| CGAACTAGGTCATTGACAGGACATTGAATAGTAA | 2.32 |
| GGAACGAGGGCAAGTAGATAGCAGAGTTTGATGG | -0.016 |
| AGAACGAGGGCACGCTGAGTTGATCGCAGAGTAG | 0.0852 |
| CATCCAGGGTCAGCTAGGCCAGAGTAGGGACGGC | 2.1 |
| CCGAGTAGGTTATGGGGAATTCAGGCAACGGTGA | 0.918 |

| Sequence | PBM binding z-score |
| --- | --- |
| ACTCGGAGGACAAAGGTCGGAGCTACGCCAGTGA | 0.689 |
| GGAACGAGGGCAAAGTTGACAGCATCTGTCGACG | 1.25 |
| TCTTGTTGATCAAGCAGGTTAAGAAAGCCTGAGT | 0.357 |
| CCGAGTAGGTTATGGGGCCTTCAGGCAACGGTGA | 0.353 |
| TCTCGGAGGACGCGAAAGGTCAGAGCTCGACATC | 2.37 |
| TAGCCTAGGTCAGATTGGGCCAGTATACGCTATA | 0.995 |
| GATATTAGTTGAAAGGGCAACCGAATGATTCTCG | 1.26 |
| GGAACGAGGGCAAGCTGATAGCAGAGTTTGATGG | 0.0396 |
| CCGACTGGGGCACGGTTACCATAACGCACAGCCA | -0.211 |
| GCAGACAGGTGGAACGCAGGTAACTCAGGGTGGC | -0.84 |
| AGAATGAGGCTATACGTAGATCAGGGAAGAAAGT | -0.708 |
| CCAGACAGGTGAGAAGGTACCTCAGCCTCGATTA | -0.357 |
| GCTAGCAGGCCATTTGCGTCACTCAATGACGGGC | -1.15 |
| ATCGAAAGTTCGACGAGGTGAGTATACACCGTTT | 0.494 |
| CCTCAGAGGACAACAGGAGGTCAGAGCTGCCAGA | 1.34 |
| CGTCAAAGTTCAACTAAGGTAACGTACAGCACGC | 4.34 |
| GAAACAGGGTCAAGGCCAGAGTACGCGTATTGAT | 3.92 |
| GCTTGTAGATCAAGGTTAAGAACGACTAAGCTAA | 0.349 |
| TCTTGTAGATCAAAGGTTAAGAATGCCGAAGCCT | 1.94 |
| GCTTGTAGTTCAAGGTTAAGAAAGACTAAGCTAA | 1.53 |
